In all, about 5,500 compounds went through this assay and about 2,000 (36%) were called active. About 18% were inconclusive and are not listed. No stated cut-off is given here; in the data, active means normalized growth mostly below about 0.91 (no sharp cut-off); inconclusive means no clear call, values can overlap the other calls; inactive means mostly above about 0.92. This is one part of the list.
Assay: chemical genetic growth profiling, strain panel (AID 1159580);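 further: tested at 20 µM; growth read once vehicle control cultures reached saturation at 30 °C; 1 = growth at the plate median or of vehicle wells; lower values mean less growth of the strain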
Conditions: growth OD

Measured: normalized growth

CC[C@H]1OC(=O)[C@H](C)[C@@H](O[C@H]2C[C@@](C)(OC)[C@@H](O)[C@H](C)O2)[C@H](C)[C@@H](O[C@@H]2O[C@H](C)C[C@H](N(C)C)[C@H]2O)[C@](C)(O)C[C@@H](C)/C(=N/OCOCCOC)[C@H](C)[C@@H](O)[C@]1(C)O
inactive: S. cerevisiae deletion strains, locus YJR075W, strain HOC1, hits give low values 0.989 | S. cerevisiae deletion strains, locus YKL009W, strain mrt4, hits give low values 1.01 | S. cerevisiae deletion strains, locus YKL068W, hits give low values 1 | S. cerevisiae deletion strains, locus YKL085W, strain MDH1 (second series), hits give low values 1 | S. cerevisiae deletion strains, locus YKL085W, strain MDH1, hits give low values 1 | S. cerevisiae deletion strains, locus YKL160W, strain elf1, hits give low values 1.02 | S. cerevisiae deletion strains, locus YKL190W, strain CNB1, hits give low values 1 | S. cerevisiae deletion strains, locus YKR001C, strain vps1, hits give low values 1.01 | S. cerevisiae deletion strains, locus YKR026C, strain gcn3, hits give low values 1 | S. cerevisiae deletion strains, locus YKR091W, strain srl3, hits give low values 1 | S. cerevisiae deletion strains, locus YLL001W, strain dnm1, hits give low values 1.02 | S. cerevisiae deletion strains, locus YLL026W, hits give low values 1.01 | S. cerevisiae deletion strains, locus YLL041C, strain sdh2, hits give low values 1.01 | S. cerevisiae deletion strains, locus YLR027C, strain aat2, hits give low values 1.01 | S. cerevisiae deletion strains, locus YLR039C, strain RIC1, hits give low values 0.968 | S. cerevisiae deletion strains, locus YLR058C, strain SHM2, hits give low values 0.998 | S. cerevisiae deletion strains, locus YLR102C, strain apc9, hits give low values 0.989 | S. cerevisiae deletion strains, locus YLR113W, strain HOG1, hits give low values 0.967 | S. cerevisiae deletion strains, locus YLR221C, strain rsa3, hits give low values 1.01 | S. cerevisiae deletion strains, locus YLR258W, strain gsy2, hits give low values 1.02 | S. cerevisiae deletion strains, locus YLR262C, strain YPT6 (second series), hits give low values 0.989 | S. cerevisiae deletion strains, locus YLR262C, strain YPT6, hits give low values 0.997 | S. cerevisiae deletion strains, locus YLR268W, strain sec22, hits give low values 1.03 | S. cerevisiae deletion strains, locus YLR320W, strain mms22, hits give low values 0.993 | S. cerevisiae deletion strains, locus YLR330W, strain CHS5, hits give low values 1.01 | S. cerevisiae deletion strains, locus YLR342W, strain FKS1 (second series), hits give low values 1.01 | S. cerevisiae deletion strains, locus YLR342W, strain FKS1, hits give low values 1.02 | S. cerevisiae deletion strains, locus YLR357W, strain rsc2, hits give low values 1.05 | S. cerevisiae deletion strains, locus YLR370C, strain arc18, hits give low values 1.01 | S. cerevisiae deletion strains, locus YLR371W, strain rom2, hits give low values 0.972 | S. cerevisiae deletion strains, locus YLR418C, strain cdc73, hits give low values 1.03 | S. cerevisiae deletion strains, locus YML016C, strain PPZ1, hits give low values 1.01 | S. cerevisiae deletion strains, locus YML032C, strain rad52, hits give low values 1.01 | S. cerevisiae deletion strains, locus YML120C, strain ndi1, hits give low values 1.01 | S. cerevisiae deletion strains, locus YML124C, strain tub3, hits give low values 0.999 | S. cerevisiae deletion strains, locus YMR058W, strain fet3, hits give low values 1.01 | S. cerevisiae deletion strains, locus YMR078C, strain ctf18, hits give low values 1.01 | S. cerevisiae deletion strains, locus YMR125W, strain sto1, hits give low values 1.01 | S. cerevisiae deletion strains, locus YMR129W, hits give low values 1.02 | S. cerevisiae deletion strains, locus YMR205C, strain PFK2, hits give low values 0.99 | S. cerevisiae deletion strains, locus YMR223W, strain ubp8, hits give low values 1.03 | S. cerevisiae deletion strains, locus YMR231W, strain pep5, hits give low values 1.01 | S. cerevisiae deletion strains, locus YMR307W, strain GAS1, hits give low values 1.02 | S. cerevisiae deletion strains, locus YNL067W, strain RPL9B, hits give low values 0.986 | S. cerevisiae deletion strains, locus YNL071W, strain lat1, hits give low values 0.955 | S. cerevisiae deletion strains, locus YNL183C, strain NPR1, hits give low values 0.937 | S. cerevisiae deletion strains, locus YNL209W, strain ssb2, hits give low values 1.01 | S. cerevisiae deletion strains, locus YNL233W, strain BNI4, hits give low values 0.977 | S. cerevisiae deletion strains, locus YNL248C, strain rpa49, hits give low values 1.03 | S. cerevisiae deletion strains, locus YNL250W, strain rad50, hits give low values 1.05 | S. cerevisiae deletion strains, locus YNL271C, strain bni1, hits give low values 1.01 | S. cerevisiae deletion strains, locus YNL298W, strain CLA4, hits give low values 1.02 | S. cerevisiae deletion strains, locus YNL307C, strain MCK1, hits give low values 1 | S. cerevisiae deletion strains, locus YNL322C, strain KRE1 (second series), hits give low values 1.01 | S. cerevisiae deletion strains, locus YNR049C, strain mso1, hits give low values 1.01 | S. cerevisiae deletion strains, locus YNR052C, strain pop2, hits give low values 1 | S. cerevisiae deletion strains, locus YOL006C, strain TOP1, hits give low values 0.92 | S. cerevisiae deletion strains, locus YOL012C, strain htz1 1.11 | S. cerevisiae deletion strains, locus YOL147C, strain pex11, hits give low values 1.01 | S. cerevisiae deletion strains, locus YOR001W, strain rrp6, hits give low values 1.01 | S. cerevisiae deletion strains, locus YOR061W, strain CKA2, hits give low values 1 | S. cerevisiae deletion strains, locus YOR069W, strain VPS5, hits give low values 1.01 | S. cerevisiae deletion strains, locus YOR070C, strain gyp1, hits give low values 1 | S. cerevisiae deletion strains, locus YOR080W, strain dia2, hits give low values 1.02 | S. cerevisiae deletion strains, locus YOR083W, strain WHI5, hits give low values 1.02 | S. cerevisiae deletion strains, locus YOR106W, strain vam3, hits give low values 1.03 | S. cerevisiae deletion strains, locus YOR136W, strain idh2, hits give low values 1.02 | S. cerevisiae deletion strains, locus YOR144C, strain elg1, hits give low values 1 | S. cerevisiae deletion strains, locus YOR184W, strain ser1, hits give low values 1.01 | S. cerevisiae deletion strains, locus YOR231W, strain MKK1, hits give low values 0.988 | S. cerevisiae deletion strains, locus YOR265W, strain rbl2, hits give low values 1.01 | S. cerevisiae deletion strains, locus YOR270C, strain vph1, hits give low values 1.01 | S. cerevisiae deletion strains, locus YOR290C, strain snf2, hits give low values 1.01 | S. cerevisiae deletion strains, locus YOR316C, strain cot1, hits give low values 0.994 | S. cerevisiae deletion strains, locus YPL051W, strain arl3, hits give low values 1.01 | S. cerevisiae deletion strains, locus YPL055C, strain LGE1, hits give low values 0.988 | S. cerevisiae deletion strains, locus YPL078C, strain atp4, hits give low values 1.01 | S. cerevisiae deletion strains, locus YPL106C, strain sse1, hits give low values 1.04 | S. cerevisiae deletion strains, locus YPL240C, strain hsp82, hits give low values 1.01 | S. cerevisiae deletion strains, locus YPL241C, strain CIN2, hits give low values 1 | S. cerevisiae deletion strains, locus YPL256C, strain CLN2, hits give low values 0.994 | S. cerevisiae deletion strains, locus YPR119W, strain clb2, hits give low values 0.989 | S. cerevisiae deletion strains, locus YPR141C, strain kar3, hits give low values 1.01 | S. cerevisiae deletion strains, locus YPR163C, strain tif3, hits give low values 1 | S. cerevisiae deletion strains, locus YPR167C, strain met16, hits give low values 1.01 | S. cerevisiae deletion strains, strain wtn01, hits give low values 1.02 | S. cerevisiae strains, strain wild type, hits give low values 1.01
